Among all 52,000 compounds or so, about 4,300 (8.3%) were called active. What follows is part of a selection rich in actives, with near analogues and random picks from the rest. Values without a mark were called inactive. No stated cut-off is given here; in the data, active means survival mostly below about 52% (no sharp cut-off); inactive means mostly above about 56%.

This assay deals with DeltatarO mutant. The assay is described as follows: growth inhibition of S. aureus wild type versus tarO mutant, primary screen, teichoic acid synthesis inhibitors, RN4220, OD600 (AID 463173). As to conditions: OD600, 18 h, stronger effect = lower value, screened at 18.75 µg/mL (by protocol).
For `CCc1ccc(-n2nc(CO)c(C(=O)NCCCCc3ccccc3)n2)cc1`, the survival is 47%.

With `CCC(=O)Nc1nnc(S(=O)(=O)N2CCc3ccccc32)s1`, the survival was 76%.

Turning to `CCC(CC)C(=O)OCc1cc(=O)n2nc(C3CCCCC3)sc2n1`, the survival was 88%.

For the compound `Cc1cccc(NC(=O)c2c(NC(=O)c3ccco3)sc3c2CCC(C)C3)c1` (centres undefined), the survival was 53%.

For `COc1ccc(OC)c(NC(=O)c2nnn(CC(=O)Nc3ccc(C(C)C)cc3)c2N)c1`, the survival is 63%.

As to `COc1cc(NC(=O)CSc2ncc3c(n2)-c2ccc(Cl)cc2N(Cc2ccccc2)S3(=O)=O)cc(OC)c1`, the survival is 55%.

With `Cc1cccc(OCCn2nnc3sc4c(c3c2=O)CCCC4)c1`, the survival is 65%.

With `Cc1cc(OC(C)C(=O)N(Cc2ccco2)Cc2ccco2)cc(C)c1Cl` (centres undefined), the survival is 35% (active).

As to `CCC(C)Sc1oc(-c2ccco2)nc1S(=O)(=O)c1ccc(C)cc1` (centres undefined), the survival was 18% (active).

As to `COc1ccc(C)cc1Nc1cc(C)nc(C)n1`, the survival is 66%.

For `O=C(NCCC1=CCCCC1)C1CC(O)CN1C(=O)Nc1ccccc1` (centres undefined), the survival was 87%.

As to `CCOc1ccc(N(CC(=O)OC)S(=O)(=O)c2ccc3c(c2)n(C)c(=O)c(=O)n3C)cc1`, the survival is 46% (active).

As for `Cc1ccc(-n2nc(C(=O)Nc3ccc(C)c(F)c3)c3c4ccccc4n(C)c3c2=O)cc1`, the survival is 92%.

Regarding `COc1cccc(NC(=O)Cn2nc(N3CCN(c4ccccc4)CC3)ccc2=O)c1`, the survival was 77%.

As to `Cc1cccc(Cn2c(=O)n(CCc3ccccc3)c(=O)c3c(C)c(C)sc32)c1`, the survival is 111%.

For the compound `Brc1ccc(-c2nc3ccccn3c2Nc2ccc3c(c2)OCCO3)o1`, the survival was 85%.

For `c1cn(CCCNc2ncnc3sc4c(c23)CCCCC4)cn1`, the survival is 65%.

In the case of `CCn1c(C(=O)N2CCC(C(=O)N3CCN(c4ccc(OC)cc4)CC3)CC2)cc2sccc21`, the survival is 49% (active).

Turning to `Cc1ccc(NCc2cc3cc4c(cc3n(CC(=O)Nc3ccc(C)cc3)c2=O)OCCO4)cc1`, the survival was 32% (active).

As to `COc1ccc(-c2nc3ccc(NS(=O)(=O)c4ccccc4)cc3o2)cc1`, the survival was 36% (active).

Regarding `COc1ccc(CCNC(=O)CSc2nc(-c3ccc(F)cc3)cc(C(F)(F)F)n2)cc1OC`, the survival is 77%.

Turning to `CCc1ccccc1NC(=O)C1CCN(S(=O)(=O)c2ccccc2)CC1`, the survival is 56%.

With `COCCCNc1oc(-c2ccc(COc3ccccc3C)o2)nc1C#N`, the survival was 43% (active).

As for `Cc1cccc(C(C)C)c1NC(=O)c1ccc2c(c1)CCN2S(C)(=O)=O`, the survival was 74%.

For `Cc1ccccc1OCCCCn1c(C2CC(=O)N(c3ccccc3Cl)C2)nc2ccccc21` (centres undefined), the survival was 76%.

As for `COc1ccc(N2CC(NC(=O)c3c(F)cccc3Cl)CC2=O)cc1OC` (centres undefined), the survival was 95%.

`Cc1ccc(CNc2ncnc3c2nnn3C)cc1`: the survival is 58%.

With `COc1ccc(CC(=O)NCC(c2ccc(Cl)cc2)N2CCOCC2)cc1` (centres undefined), the survival is 71%.

As to `O=C(Nc1cc2c(s1)CCCC2)c1ccccc1`, the survival is 46% (active).

For `Cc1ccc(S(=O)(=O)NCC2CCC(C(=O)NCCc3ccccc3)CC2)cc1` (centres undefined), the survival is 81%.

On to `CN(CCC(N)=O)Cc1ccccc1`, for which the survival is 75%.

As to `COc1ccc(N2CCN(C(=O)c3ccc4c(c3)CCN4S(C)(=O)=O)CC2)cc1`, the survival was 57%.

With `COc1ccc(N2CC(NC(=O)C3CC3)CC2=O)cc1OC` (centres undefined), the survival is 73%.

For `COc1ccc(-c2nc3ccc(NS(=O)(=O)c4ccc(C)cc4)cc3o2)cc1`, the survival was 45%.

Turning to `CCc1ccc2oc(-c3ccc(NC(=O)c4cc(OC)c(OC)c(OC)c4)cc3)nc2c1`, the survival was 57%.

For the compound `COC(=O)c1cc2sccc2n1Cc1ccc(F)cc1`, the survival was 124%.

On to `O=C(CNCc1ccccc1F)Nc1ccc(N2CCCC2)cc1`, for which the survival is 102%.

For `Cc1cccc(CNC(=O)Cn2ccc3cc(S(=O)(=O)N4CCC(C)CC4)ccc32)c1`, the survival is 76%.

On to `CCN1CCN(CCCNC(=O)c2cnn(-c3ccc(C)cc3C)c2C2CCN(C(=O)OC(C)(C)C)CC2)CC1`, for which the survival was 144%.

For the compound `CCOc1ccc(-c2cc(C(=O)NCc3ccccc3)c3c(-c4ccc(CC)cc4)[nH]nc3n2)cc1`, the survival was 47% (active).

Regarding `Nc1nc(N)c(S(=O)(=O)c2ccccc2)c(Nc2ccccc2)n1`, the survival is 69%.

Regarding `O=C(c1[nH]c2ccccc2c1Sc1ccc(Cl)cc1)N1CCCCC1`, the survival was 11% (active).

On to `Cc1ccc2nc(-c3ccc(NC(=O)COc4ccc(Br)cc4Br)cc3)sc2c1`, for which the survival is 104%.

Consider `O=C(COc1ccc(F)cc1)Nc1ccc2nc(SCC(=O)N3CCCC3)sc2c1`, for which the survival is 91%.

In the case of `COc1cccc(CNc2ccc3c(c2)ncn3C)c1OC`, the survival was 122%.

With `Nc1cnc2cccc3c2c1-c1ccccc1C3=O`, the survival was 86%.

In the case of `Cc1nnc(SCc2cc(=O)c3ccccc3[nH]2)s1`, the survival was 125%.

In the case of `CCc1ccc2oc(C(=O)Nc3cc(C)ccc3C)cc(=O)c2c1`, the survival is 52%.

Consider `O=C(NCc1ccco1)c1ccc2c(c1)N(Cc1ccc(Cl)cc1)C(=O)c1ccccc1S2`, for which the survival was 71%.

`COc1cccc(-c2cc(C(=O)Nc3ccc(OC)cc3OC)no2)c1`: the survival was 56%.

Consider `CCc1cc(C(=O)N2CCN(c3ccccc3)CC2)no1`, for which the survival is 48%.

For the compound `Cc1ccc(N2CCN(S(=O)(=O)c3ccc(F)c(C(=O)Nc4ccc(Cl)cc4Cl)c3)CC2C)cc1` (centres undefined), the survival is -4% (active).

As to `CCN(CC)CCC(=O)c1ccc(OC(C)C)cc1`, the survival was 92%.

For `O=C(Nc1cccc(C(=O)OCc2cc(=O)n3nc(C4CC4)sc3n2)c1)c1ccc(F)cc1`, the survival is 70%.

Take `COc1ccc(NC(=O)c2nc(S(=O)(=O)Cc3ccc(C)cc3)ncc2Cl)cc1`: the survival is 32% (active).

For the compound `Cc1cccc(OCC(=O)N(Cc2ccc(N(C)C)cc2)Cc2ccco2)c1C`, the survival was 42% (active).

As to `CCN(c1ccccc1)S(=O)(=O)c1c(C)nc2scc(C)n2c1=O`, the survival is 66%.

Take `O=C(NCC(c1cccnc1)N1CCc2ccccc2C1)C(=O)Nc1ccccc1F` (centres undefined): the survival is 75%.

`CCCCN(C)c1nc2c(S(=O)(=O)c3ccc(CC)cc3)nnn2c2ccc(Cl)cc12`: the survival is 76%.

With `O=C(CCSCc1ccc(Cl)cc1)N1CCN(c2ccccc2F)CC1`, the survival was 77%.

For the compound `CCCCN(CC)CCCNC(=O)c1cn(CC(C)C)c(=O)c2c1c1ccccc1n2C`, the survival was 115%.

As for `Cc1cccc(OCCCn2c(CCNC(=O)C3CCCCC3)nc3ccccc32)c1`, the survival was 37%.

Regarding `COc1cc(Cl)c(NC(=O)c2cc(CN3CCCC3)on2)c(OC)c1`, the survival was 94%.

As to `O=C(CSc1nnnn1C1CCCC1)NCc1cccs1`, the survival was 103%.

Consider `CCc1nnc(NC(=O)c2nc(SC)ncc2Cl)s1`, for which the survival was 109%.

As for `CCOC(=O)c1c(-c2ccccc2)oc2ccc(N(C(C)=O)S(=O)(=O)c3ccccc3)cc12`, the survival was 60%.

With `Cc1ccccc1OCCn1c(-c2ccc(Cl)cc2)nc2ccccc2c1=O`, the survival is 57%.

Take `O=C(Cn1c(-c2cccs2)cc2cc(F)ccc21)N1CCN(c2ccccc2)CC1`: the survival was 71%.

Turning to `CCN1CCN(c2oc(-c3ccc(COc4ccc(OC)cc4)o3)nc2C#N)CC1`, the survival is 49% (active).

Consider `CCCc1oc2ccc(NS(=O)(=O)c3ccc(OCC)cc3)cc2c1C(=O)OCC`, for which the survival is 65%.

As to `CCOc1ccc(S(=O)(=O)Nc2cc3c(C(=O)OCc4ccccc4)c(C)oc3c3ccccc23)cc1`, the survival is 94%.

As to `CCOc1ccccc1-c1noc(CCCC(=O)Nc2cccc(C(F)(F)F)c2)n1`, the survival was 61%.

For `O=C(CC1SC(=NC2CCCCC2)NC1=O)Nc1ccccc1` (centres undefined), the survival was 89%.

Take `CC(=O)N1CCCc2cc(S(=O)(=O)N(CCN(C)C)Cc3ccccc3)ccc21`: the survival is 102%.

As to `Cc1ccc(C)c(-c2[nH]c3c(c2-c2c(-n4cccc4)n(C)c(=O)[nH]c2=O)c(=O)[nH]c(=O)n3C)c1`, the survival was 59% (active).

On to `CC(C)CS(=O)(=O)c1oc(-c2ccc(F)cc2)nc1S(=O)(=O)c1ccccc1`, for which the survival is -4% (active).

Consider `CCc1ccc(-n2nc(C)c3c(C)cc(=O)n(CC(=O)Nc4cc(Cl)ccc4OC)c32)cc1`, for which the survival was 52% (active).

`CC(=O)Nc1nc(-c2cccs2)nc2c1c(=O)oc1ccccc12`: the survival is 92%.

As to `CCOc1ccc(NC(=O)CCS(=O)(=O)c2cccc3nonc23)cc1`, the survival is 78%.

As to `COc1ccc(/C=C(\C#N)C(=O)NCc2ccco2)cc1C`, the survival is 80%.

As to `Cc1ccc(NC(=O)c2ccc(NC(=O)N3CCSc4ncccc43)cc2)cc1Cl`, the survival is 109%.

As to `Cc1cccc(C(=O)Nc2sc3c(c2C(=O)Nc2ccccc2)CCC3)c1`, the survival is 66%.

With `Cn1c(=O)c2c(c3ccccc31)OC(=O)CC2c1ccc(C(F)(F)F)cc1` (centres undefined), the survival was 61%.

For the compound `Cc1cc(C)c(S(=O)(=O)NCc2csc(-c3ccccc3)n2)c(C)c1`, the survival is 34% (active).

As for `COc1ccc(OCCn2cnc3ccccc32)cc1`, the survival is 85%.

As for `Cc1ccc(-c2cc(C(=O)NCc3cnn(C)c3)c3cc(Br)ccc3n2)cc1`, the survival is 51%.

On to `Cc1ccc2nc(-c3ccccc3F)c(Nc3ccc(Cl)cc3)n2c1`, for which the survival was 16%.

Take `Cc1ccc(NC(=O)/C(C#N)=C/c2ccc(C)o2)cc1`: the survival is 79%.

With `Cc1nnc(SCc2ccc(Cl)cc2Cl)o1`, the survival is 80%.

Regarding `COc1ccc(-c2noc(C3CC(=O)N(c4ccccc4)C3)n2)c(OC)c1` (centres undefined), the survival was 101%.

Take `COc1ccc(C(=O)Nc2cc3cc(Cl)ccc3oc2=O)cc1OC`: the survival is 73%.

As for `N#CCC(c1ccccc1)c1ccc2c(c1)OCO2` (centres undefined), the survival was 92%.

As to `Cc1ccccc1N(C)C(=O)c1noc2c1COc1ccccc1-2`, the survival was 72%.

As for `CCC(C)(C)NC(=O)C(NS(=O)(=O)c1cccs1)c1ccccc1` (centres undefined), the survival is 84%.

The record behind these values is PubChem BioAssay AID463173 (ICCB-Longwood Screening Facility, Harvard Medical School, 2010).
